Assay results published in PubChem BioAssay (NCATS).
Where “and” joins values, the source holds several entries; their conditions need not be identical. Equal entries are not always repeated. Unmarked numbers belong to inactive results. Results filed as inconclusive are left out. A call without a number means that no potency is given here. Calls of active or inactive are those of the source. Unless noted, calls follow the shape of the dose curve; as a rule, active = well fitted curve in either direction with a large enough effect (not every such curve was filed as active); inconclusive = small, poorly fitted or top-dose-only effect, or another doubt; inactive = flat fitted curve, though single readings scatter.

What was measured:
[1] = AP1 Signaling Pathway (AID 357); settings: ME-180 AP-1-bla reporter, EGF-induced, beta-lactamase ratio, 5 h; at 7.69 µM (top of the series) unless noted;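 also: ME-180 reporter cells stimulated with EGF at its EC50 level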
In short: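 Titration-series screen for positive or negative modulators of EC50 EGF-induced signaling in ME-180 cells carrying an AP-1-driven beta-lactamase reporter. After 5 hours at 37 degrees Celsius, CCF4 460nm/530nm emission ratio gave %Activity; AC50 values derived.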

[2] = target: Cytochrome P450 1A2 (Homo sapiens) (UniProt P05177); assay: p450-cyp1a2 (AID 410; calls by dose curve; also: potency is read from the fitted curve at half-maximal effect)
In short: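 20nM CYP1A2, 100uM Luciferin-ME (=Km), 100mM KPO4; cpd 10 min RT; +NADPH regen, 60 min RT; stop/detect 20 min; luminescence. Normalized to furafylline 57 uM = full inhibition.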

[3] = NFAT Signaling Pathway (AID 444); settings: Jurkat NFAT-bla M1, carbachol, beta-lactamase ratio, 5 h; at 7.69 µM (top of the series) unless noted;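 also: carbachol stimulus at about its EC50 of 1 µM final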
In short: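 Jurkat cells carrying an NFAT-driven β-lactamase reporter and co-transfected muscarinic M1 receptor were treated with compound plus carbachol (1 uM final, an EC50 level) for 5 h at 37 °C. CCF4 loading followed for 1 h at RT; 460/530 nm ratio gave %activity.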

[4] = Stat Signaling Pathway (AID 446); settings: ME-180 (cervical carcinoma) SIE beta-lactamase reporter, IL-6 stimulated, 5 h; at 7.69 µM (top of the series) unless noted;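 also: ME-180 cervical cancer cells given 40 pM IL-6 alongside compound; SIE-controlled beta-lactamase reporter measured as 460/530 nm FRET emission ratio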
In short: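 Overnight-plated ME-180 cells bearing a STAT Inducible Element beta-lactamase reporter; 5 h co-exposure to compound and 40 pM IL-6; values normalized to 300 pM IL-6 and 125 nM JAK inhibitor controls.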

[5] = target: 3',5'-cyclic-AMP phosphodiesterase 4B (Homo sapiens) (UniProt Q07343); assay: qHTS Assay for Inhibitors of PDE-IV (AID 607; active = well fitted activation curve with a large enough effect in the main read-out, with a control signal flat, not every such curve was filed as active)
In short: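 Live HEK293 cells with a modified cyclic nucleotide-gated (CNG) channel report intracellular cAMP via membrane-potential dye fluorescence (ex 535/em 590 nm). Endogenous PDE-IV was targeted. Compounds were tested at up to 22.9 uM final; RO 20-1724 100 uM served as control.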

[6] = target: Cytochrome P450 2C9 (Homo sapiens) (UniProt P11712); assay: qHTS Assay for Inhibitors and Substrates of Cytochrome P450 2C9 (AID 883; active = well fitted curve in the direction sought with a large enough effect; an effect the other way counts as inactive or inconclusive; also: nearly all actives have a fitted effect of over 60% in size; also: potency is read from the fitted curve at half-maximal effect)
In short: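 CYP2C9 deoxyluciferin hydroxylation, 37C, 60 min with NADPH regeneration; 10nM enzyme, 100uM Luciferin-H (KM). Glo detection reagent stopped reaction; luminescence normalized to sulphaphenazole (57uM) full inhibition.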

[7] = target: Cytochrome P450 2D6 (Homo sapiens) (UniProt P10635); assay: qHTS Assay for Inhibitors and Substrates of Cytochrome P450 2D6 (AID 891; active = well fitted curve in the direction sought with a large enough effect; an effect the other way counts as inactive or inconclusive;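 also: luciferin methyl ether substrate demethylated by CYP2D6 with NADPH regeneration; nearly all actives have a fitted effect of over 60% in size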)
In short: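 Luminescent read-out of luciferin formed by 5 nM human CYP2D6 demethylating 30 uM Luciferin-ME EGE (Km level) over 60 min at room temperature after NADPH regeneration addition. Data normalized to full inhibition by 1.43 uM quinidine.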

[8] = target: Cytochrome P450 2C19 (Homo sapiens) (UniProt P33261); assay: qHTS Assay for Inhibitors and Substrates of Cytochrome P450 2C19 (AID 899; active = well fitted curve in the direction sought with a large enough effect; an effect the other way counts as inactive or inconclusive; also: nearly all actives have a fitted effect of over 60% in size; also: potency is read from the fitted curve at half-maximal effect)
In short: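 In 50mM KPO4, the reaction held 5nM enzyme and KM-level (10uM) Luciferin-H EGE; it ran 60 min at 37C after NADPH regeneration and a 10 min compound preincubation. Luminescence values were scaled to 57uM ketoconazole as complete inhibition.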

[9] = target: Mitogen-activated protein kinase 10 (Mus musculus) (UniProt Q61831); assay: JNK3 AlphaScreen Assay (AID 530);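 also: kinase came from lysate of stimulated human HepG2 cells; signal reports phosphorylation of biotinylated GST-cJun 1-79 at Ser73 with 10 µM ATP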
In short: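 Biotinylated GST-cJun(1-79) served as substrate for JNK3 in HepG2 lysates stimulated with IL-1beta and TNF-alpha. ATP was 10 uM final, pH 7.6. Ser73 phosphorylation was quantified by AlphaScreen (680 nm excitation).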

[10] = target: Glucocorticoid receptor (Homo sapiens) (UniProt P04150); assay: GR-GFP Redistribution (AID 450;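 active = compounds whose dose series gives a full or clear partial fitted curve of increased nuclear translocation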; also: potency is read from the fitted curve at half-maximal effect); settings: U2OS GR-GFP nuclear translocation, laser cytometry, 2 h
[11] = target: Glucocorticoid receptor (Homo sapiens) (UniProt P04150); assay: GR-EFC Redistribution (AID 451; calls by dose curve; also: potency is read from the fitted curve at half-maximal effect); settings: CHO-K1 GR-EFC translocation, beta-gal luminescence, 2 h
In short: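 CHO-K1 cells stably expressing nuclear-localized β-gal enzyme acceptor and GR fused C-terminally to the enzyme donor fragment; ligand-driven nuclear translocation restores β-gal by complementation. Compounds titrated up to 46 uM final, 2 h at 37 °C; luminescence read.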

[12] = target: Guanine nucleotide-binding protein G(i) subunit alpha-1 (Homo sapiens) (UniProt P63096); assay: qHTS Assay for Inhibitors of RGS12 GoLoco Motif Activity (Green Fluorophore) (AID 879; active = well fitted curve in the direction sought with a large enough effect; an effect the other way counts as inactive or inconclusive;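 also: negative values mean loss of peptide binding seen as reduced polarization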)
In short: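 A drop in FITC polarization marked displacement of the FITC-tagged RGS12 GoLoco peptide (10 nM) from Gαi1 (50 nM). Compounds were incubated 10 min at room temperature in Tris pH 7.5 buffer containing 150 mM NaCl, 0.1 mM GDP and 0.05% NP40; unlabeled peptide titration served as control.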

[13] = target: Cytochrome P450 3A4 (Homo sapiens) (UniProt P08684); assay: qHTS Assay for Activators of Cytochrome P450 3A4 (AID 885; active = well fitted curve in the direction sought with a large enough effect; an effect the other way counts as inactive or inconclusive; also: nearly all actives have a fitted effect of over 65% in size)
In short: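 Using 20nM recombinant human CYP3A4 in potassium phosphate (200mM), substrate Luciferin-PPXE at 25uM, luminescent luciferin detection followed a 60-min RT NADPH reaction; data scaled to 57 uM ketoconazole.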

[14] = qHTS Assay for Identification of Small Molecule Agonists for Thrombopoietin (TPO) Signaling Pathway (AID 917; active = well fitted curve in the direction sought with a large enough effect; an effect the other way counts as inactive or inconclusive)
In short: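 Ba/F3 (mouse) + hTPO receptor + GpIIb-promoter luciferase; IL-3 withdrawn overnight; compound + 26 pM TPO (EC50), 24 hrs, 37 C, 5% CO2; Steadylite luminescence, 10 min RT.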

[15] = target: Muscarinic acetylcholine receptor M1 (Rattus norvegicus) (UniProt P08482); assay: qHTS Assay for Antagonists of Acetylcholine Muscarinic M1 Receptor: Kinetic Measurement of Intracellular Calcium Response (AID 943; active = well fitted curve in the direction sought with a large enough effect; an effect the other way counts as inactive or inconclusive; also: nearly all actives have a fitted effect of over 75% in size; also: potency is read from the fitted curve at half-maximal effect;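 as to activity change, negative = inhibition: Fluo-4 calcium signal as peak divided by basal fluorescence over 4 min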)
In short: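 Read-out: peak over basal Fluo-4 fluorescence, kinetic at 1 Hz for 4 min after EC80 carbachol (100 nM final). Rat M1-CHO cells, dye loaded 1 h at 37C, compound added 10 min before agonist.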

[16] = target: Pyruvate kinase (Leishmania mexicana) (UniProt Q27686); assay: qHTS Validation Assay for Inhibitors of Leishmania Mexicana Pyruvate Kinase (AID 945; active = well fitted curve in the direction sought with a large enough effect; an effect the other way counts as inactive or inconclusive)
In short: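 Read-out: luminescence from PKLight stop/detection reagent, data normalized to DMSO. Reaction: 0.2 nM E451W LmPYK, 0.5 mM PEP, 0.1 mM ADP, pH 7.2, 1 h room temperature.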

[17] = target: Pyruvate kinase PKM (Homo sapiens) (UniProt P14618); assay: qHTS Assay for Activators of Human Muscle Pyruvate Kinase (AID 954; active = well fitted curve in the direction sought with a large enough effect, not every such curve was filed as active)
In short: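 Screening used highly purified human pyruvate kinase M2 under submaximal activity, with PEP at its Km and ADP below Km. After an hour at room temperature, ATP was read by luciferase luminescence.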

[18] = target: Alpha-galactosidase A (Homo sapiens) (UniProt P06280); assay: Counterscreen for Glucocerebrosidase Inhibitors: qHTS Assay for Human alpha-Galactosidase at pH 4.5 (AID 992; active = well fitted curve in the direction sought with a large enough effect; an effect the other way counts as inactive or inconclusive)
In short: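 Each compound is preincubated briefly with 2 nM enzyme before substrate addition (80 uM); plates then sit 20 min at ambient temperature, are quenched with 1M NaOH/1M glycine, and read fluorometrically.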

[19] = target: alpha-glucosidase (Oryza sativa, rice) (UniProt Q653V4); assay: Counterscreen for Glucocerebrosidase Inhibitors: qHTS Assay for Rice alpha-Glucosidase at pH 5.0 (AID 997; active = well fitted curve in the direction sought with a large enough effect; an effect the other way counts as inactive or inconclusive)
In short: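 Endpoint fluorogenic assay at pH 5.0: compounds (0.7 nM to 77 uM) titrated against 4 nM rice enzyme and 400 uM 4-MU-alpha-glucoside for 20 min at room temperature; NaOH/glycine stop, read ex 365/em 440 nm, Hill-fitted AC50.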

[20] = target: Muscarinic acetylcholine receptor M1 (Rattus norvegicus) (UniProt P08482); assay: qHTS Assay for Antagonists of Acetylcholine Muscarinic M1 Receptor: Measurement of IP-One Response (AID 944; active = well fitted curve in the direction sought with a large enough effect; an effect the other way counts as inactive or inconclusive; also: nearly all actives have a fitted effect of over 75% in size)
In short: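 Read-out: HTRF competition between d2-IP1 and Eu-cryptate anti-IP1 antibody, emission 620 and 665 nm. Stimulus was carbachol, EC80 (200 nM), for 30 min in M1-CHO cells (rat receptor), after 10 min compound pre-treatment.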

Cytochrome P450 2C9 (Homo sapiens), sequence (P11712 whole entry, looked up): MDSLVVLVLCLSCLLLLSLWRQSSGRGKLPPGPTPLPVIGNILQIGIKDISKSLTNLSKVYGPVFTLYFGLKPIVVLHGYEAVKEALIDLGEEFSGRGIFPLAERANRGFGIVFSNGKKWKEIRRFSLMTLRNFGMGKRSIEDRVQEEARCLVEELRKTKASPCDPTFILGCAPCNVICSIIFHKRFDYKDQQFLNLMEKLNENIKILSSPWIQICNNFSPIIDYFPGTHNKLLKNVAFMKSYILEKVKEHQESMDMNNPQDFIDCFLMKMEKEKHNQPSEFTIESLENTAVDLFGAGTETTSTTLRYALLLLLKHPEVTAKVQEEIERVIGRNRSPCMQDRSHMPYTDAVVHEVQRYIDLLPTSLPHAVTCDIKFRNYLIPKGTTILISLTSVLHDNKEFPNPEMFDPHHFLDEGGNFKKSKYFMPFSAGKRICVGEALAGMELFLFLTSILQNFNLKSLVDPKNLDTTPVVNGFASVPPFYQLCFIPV
Cytochrome P450 2C19 (Homo sapiens), sequence (P33261 whole entry, looked up): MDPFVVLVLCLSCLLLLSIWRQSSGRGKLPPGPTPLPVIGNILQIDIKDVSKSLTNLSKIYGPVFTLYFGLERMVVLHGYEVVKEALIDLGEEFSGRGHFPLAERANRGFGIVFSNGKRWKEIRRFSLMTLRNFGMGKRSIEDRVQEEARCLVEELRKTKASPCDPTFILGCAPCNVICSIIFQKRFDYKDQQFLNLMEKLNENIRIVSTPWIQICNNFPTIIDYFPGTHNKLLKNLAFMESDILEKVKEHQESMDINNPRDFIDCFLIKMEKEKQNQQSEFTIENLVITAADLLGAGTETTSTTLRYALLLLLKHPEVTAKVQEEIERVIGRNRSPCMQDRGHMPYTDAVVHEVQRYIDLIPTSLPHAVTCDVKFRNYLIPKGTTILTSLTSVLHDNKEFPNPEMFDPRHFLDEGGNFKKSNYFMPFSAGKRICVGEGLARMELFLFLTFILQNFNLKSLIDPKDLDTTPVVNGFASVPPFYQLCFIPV
Pyruvate kinase (Leishmania mexicana), sequence (Q27686 2-499 E452W): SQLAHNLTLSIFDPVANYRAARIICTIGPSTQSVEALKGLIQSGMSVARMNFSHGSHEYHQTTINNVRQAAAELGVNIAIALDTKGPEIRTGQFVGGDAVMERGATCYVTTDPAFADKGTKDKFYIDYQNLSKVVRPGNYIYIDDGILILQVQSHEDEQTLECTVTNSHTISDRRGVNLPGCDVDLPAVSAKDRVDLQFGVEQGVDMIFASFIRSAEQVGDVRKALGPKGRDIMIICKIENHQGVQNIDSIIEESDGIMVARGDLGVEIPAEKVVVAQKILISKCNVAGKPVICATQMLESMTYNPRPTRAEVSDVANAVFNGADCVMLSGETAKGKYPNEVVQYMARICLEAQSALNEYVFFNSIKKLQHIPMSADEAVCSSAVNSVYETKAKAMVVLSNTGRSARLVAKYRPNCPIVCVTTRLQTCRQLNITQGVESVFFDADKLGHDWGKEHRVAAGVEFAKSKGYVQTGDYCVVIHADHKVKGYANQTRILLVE
Guanine nucleotide-binding protein G(i) subunit alpha-1 (Homo sapiens), sequence (P63096 whole entry, looked up): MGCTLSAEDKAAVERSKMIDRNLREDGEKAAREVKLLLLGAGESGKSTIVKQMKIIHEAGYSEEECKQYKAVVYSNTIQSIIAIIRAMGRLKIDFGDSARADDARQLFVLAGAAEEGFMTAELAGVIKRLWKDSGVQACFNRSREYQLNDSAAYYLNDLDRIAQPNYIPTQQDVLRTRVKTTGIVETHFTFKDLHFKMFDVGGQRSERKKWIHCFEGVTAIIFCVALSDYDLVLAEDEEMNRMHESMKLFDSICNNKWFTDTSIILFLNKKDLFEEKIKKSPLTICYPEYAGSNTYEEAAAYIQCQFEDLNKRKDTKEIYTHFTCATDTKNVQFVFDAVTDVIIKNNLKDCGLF
Glucocorticoid receptor (Homo sapiens), sequence (P04150 whole entry, looked up, the tested form may be a part): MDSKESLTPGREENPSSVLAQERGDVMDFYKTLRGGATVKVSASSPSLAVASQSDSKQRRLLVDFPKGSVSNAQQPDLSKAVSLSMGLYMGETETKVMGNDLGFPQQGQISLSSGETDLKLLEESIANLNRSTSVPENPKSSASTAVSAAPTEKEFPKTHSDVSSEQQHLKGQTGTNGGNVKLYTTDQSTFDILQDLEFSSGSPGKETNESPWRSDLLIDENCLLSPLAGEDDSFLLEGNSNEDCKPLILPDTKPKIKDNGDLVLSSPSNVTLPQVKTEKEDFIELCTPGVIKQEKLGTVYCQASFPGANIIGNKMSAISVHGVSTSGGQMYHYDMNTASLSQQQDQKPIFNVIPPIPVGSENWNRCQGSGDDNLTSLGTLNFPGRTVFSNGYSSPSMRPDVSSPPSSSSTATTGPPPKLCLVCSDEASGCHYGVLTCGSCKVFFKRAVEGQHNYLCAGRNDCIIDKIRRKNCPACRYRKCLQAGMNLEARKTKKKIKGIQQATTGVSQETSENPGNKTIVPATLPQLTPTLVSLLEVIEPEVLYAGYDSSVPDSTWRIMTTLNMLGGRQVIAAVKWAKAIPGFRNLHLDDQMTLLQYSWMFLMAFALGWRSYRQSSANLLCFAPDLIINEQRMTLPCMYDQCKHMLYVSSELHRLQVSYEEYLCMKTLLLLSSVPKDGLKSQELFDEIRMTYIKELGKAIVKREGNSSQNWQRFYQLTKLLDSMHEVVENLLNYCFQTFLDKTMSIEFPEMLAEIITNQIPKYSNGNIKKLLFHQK
Muscarinic acetylcholine receptor M1 (Rattus norvegicus), sequence (P08482 whole entry, looked up): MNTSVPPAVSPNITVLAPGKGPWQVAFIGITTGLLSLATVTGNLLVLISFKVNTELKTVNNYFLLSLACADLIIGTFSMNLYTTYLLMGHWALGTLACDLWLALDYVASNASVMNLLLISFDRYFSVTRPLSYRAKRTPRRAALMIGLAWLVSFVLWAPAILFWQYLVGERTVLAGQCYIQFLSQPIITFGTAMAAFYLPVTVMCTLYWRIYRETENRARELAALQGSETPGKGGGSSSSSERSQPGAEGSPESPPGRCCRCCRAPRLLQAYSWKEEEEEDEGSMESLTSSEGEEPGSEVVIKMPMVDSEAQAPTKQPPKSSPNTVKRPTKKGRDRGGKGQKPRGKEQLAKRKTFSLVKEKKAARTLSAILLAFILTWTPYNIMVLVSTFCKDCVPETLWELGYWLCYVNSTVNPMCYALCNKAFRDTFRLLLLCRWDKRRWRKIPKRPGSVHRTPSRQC
Alpha-galactosidase A (Homo sapiens), sequence (P06280 whole entry, looked up): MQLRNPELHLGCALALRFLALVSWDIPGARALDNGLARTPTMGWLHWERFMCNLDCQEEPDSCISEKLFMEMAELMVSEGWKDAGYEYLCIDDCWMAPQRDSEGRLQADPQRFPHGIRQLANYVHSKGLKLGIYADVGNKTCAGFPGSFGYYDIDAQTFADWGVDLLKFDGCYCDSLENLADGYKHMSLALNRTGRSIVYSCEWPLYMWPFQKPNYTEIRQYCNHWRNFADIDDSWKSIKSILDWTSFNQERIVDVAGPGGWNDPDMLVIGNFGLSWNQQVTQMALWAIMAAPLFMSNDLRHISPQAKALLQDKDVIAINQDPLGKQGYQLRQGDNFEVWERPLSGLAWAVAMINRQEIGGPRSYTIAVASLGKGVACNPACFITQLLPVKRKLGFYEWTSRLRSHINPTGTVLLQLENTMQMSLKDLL
Pyruvate kinase PKM (Homo sapiens), sequence (P14618 whole entry, looked up): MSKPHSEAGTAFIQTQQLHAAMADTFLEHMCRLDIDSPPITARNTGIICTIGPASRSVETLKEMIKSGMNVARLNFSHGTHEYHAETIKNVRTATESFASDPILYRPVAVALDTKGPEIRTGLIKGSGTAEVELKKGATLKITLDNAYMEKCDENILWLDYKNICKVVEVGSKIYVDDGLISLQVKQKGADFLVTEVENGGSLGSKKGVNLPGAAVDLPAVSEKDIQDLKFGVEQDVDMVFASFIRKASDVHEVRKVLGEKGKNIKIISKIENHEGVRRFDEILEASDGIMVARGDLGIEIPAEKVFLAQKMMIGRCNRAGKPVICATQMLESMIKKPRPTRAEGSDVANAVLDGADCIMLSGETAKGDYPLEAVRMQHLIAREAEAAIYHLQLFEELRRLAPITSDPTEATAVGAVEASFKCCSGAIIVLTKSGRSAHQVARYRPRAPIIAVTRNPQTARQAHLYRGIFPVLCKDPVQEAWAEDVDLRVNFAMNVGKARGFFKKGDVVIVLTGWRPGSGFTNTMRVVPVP
3',5'-cyclic-AMP phosphodiesterase 4B (Homo sapiens), sequence (Q07343 whole entry, looked up): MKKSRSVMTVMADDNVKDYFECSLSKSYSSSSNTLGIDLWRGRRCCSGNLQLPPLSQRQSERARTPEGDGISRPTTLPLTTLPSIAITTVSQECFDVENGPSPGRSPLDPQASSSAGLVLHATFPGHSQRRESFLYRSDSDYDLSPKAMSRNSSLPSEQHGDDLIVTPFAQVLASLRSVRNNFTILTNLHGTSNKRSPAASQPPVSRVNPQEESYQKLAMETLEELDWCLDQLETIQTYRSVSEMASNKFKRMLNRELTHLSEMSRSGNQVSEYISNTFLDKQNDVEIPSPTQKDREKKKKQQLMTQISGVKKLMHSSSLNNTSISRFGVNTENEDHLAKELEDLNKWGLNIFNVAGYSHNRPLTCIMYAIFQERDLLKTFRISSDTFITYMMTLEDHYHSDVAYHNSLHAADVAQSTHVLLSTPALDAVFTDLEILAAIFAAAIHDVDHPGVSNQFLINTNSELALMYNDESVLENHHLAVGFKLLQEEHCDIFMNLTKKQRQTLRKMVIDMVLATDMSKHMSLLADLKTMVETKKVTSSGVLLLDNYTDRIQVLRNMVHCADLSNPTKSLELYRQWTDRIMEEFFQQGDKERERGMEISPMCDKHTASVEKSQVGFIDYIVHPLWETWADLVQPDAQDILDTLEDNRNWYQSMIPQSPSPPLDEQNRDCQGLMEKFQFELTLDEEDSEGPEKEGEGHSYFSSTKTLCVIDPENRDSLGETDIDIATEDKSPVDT

SMILES: Cc1cn([C@H]2C=C[C@H](CO)O2)c(=O)[nH]c1=O
- activity change, negative = inhibition [1]: 11.1% [at 38 µM]
- Potency [2]: inactive
- activity change, negative = inhibition [3]: 4.45% [at 38 µM]
- activity, negative = inhibition [4]: 23.6% [at 38 µM]
- Potency [5]: inactive
- Potency [6]: inactive
- Potency [7]: inactive
- Potency [8]: inactive

SMILES: C=C[C@H]1CN2CC[C@@H]1C[C@H]2[C@@H](O)c1ccnc2ccc(OC)cc12
- activity change, negative = inhibition [1]: -5.24% [at 17.2 µM]
- Potency [2]: inactive
- activity change, negative = inhibition [3]: -13% [at 17.2 µM]
- activity, negative = inhibition [4]: -9.97% [at 17.2 µM]
- Potency [9]: inactive
- outcome [6]: inactive

SMILES: CCCCCCCCCCCCCCCC(=O)NC[C@@H](COP(=O)([O-])OCC[N+](C)(C)C)OCC
- activity change, negative = inhibition [1]: -23.3% [at 38 µM]
- Potency [2]: inactive
- activity change, negative = inhibition [3]: 16.7% [at 38 µM] (active)
- Potency [10]: > 46 µM
- Potency [11]: > 46 µM
- Potency [9]: inactive
- outcome [12]: inactive
- Potency [6]: inactive
- Potency [13]: inactive
- outcome [14]: inactive
- Potency [15]: 11.2 µM (active)
- outcome [16]: inactive
- outcome [17]: inactive
- outcome [18]: inactive
- Potency [19]: inactive

SMILES: COc1cc2c3cc1Oc1cc(ccc1O)C[C@@H]1c4c(cc(OC)c(O)c4Oc4ccc(cc4)C[C@H]3[N+](C)(C)CC2)CC[N+]1(C)C
- activity change, negative = inhibition [1]: 5.87%
- Potency [2]: inactive
- activity change, negative = inhibition [3]: 0.638%
- activity, negative = inhibition [4]: 21.4%
- Potency [9]: inactive
- Potency [5]: inactive
- Potency [8]: inactive

SMILES: COC(=O)[C@@H]1[C@H]2C[C@H]3c4[nH]c5cc(OC)ccc5c4CCN3C[C@@H]2C[C@@H](OC(=O)c2cc(OC)c(OC)c(OC)c2)[C@@H]1OC
- activity change, negative = inhibition [1]: -23.7% [at 38 µM]
- Potency [2]: 15.8 µM (active)
- activity change, negative = inhibition [3]: 3.19% [at 38 µM]
- Potency [10]: > 46 µM
- Potency [11]: > 46 µM
- Potency [9]: inactive
- Potency [5]: inactive
- Potency [6]: inactive
- Potency [8]: inactive

SMILES: NCCC1([N+](=O)[O-])CCNCC1
- activity change, negative = inhibition [1]: 2%
- activity change, negative = inhibition [3]: 12.9%
- activity, negative = inhibition [4]: -18.7%
- Potency [10]: > 46 µM
- Potency [11]: > 9.22 µM
- Potency [9]: inactive
- Potency [5]: inactive

SMILES: CCCC[S@@](=N)(=O)CC[C@@H](N)C(=O)O
- activity change, negative = inhibition [1]: 3.63% [at 38 µM] and -2.23% [at 38 µM]
- Potency [2]: inactive
- activity change, negative = inhibition [3]: -1.5% [at 38 µM] and 5.43% [at 38 µM]
- Potency [11]: > 46 µM
- Potency [9]: inactive
- Potency [5]: inactive
- outcome [12]: inactive
- Potency [7]: inactive
- outcome [14]: inactive
- Potency [15]: inactive
- Potency [20]: inactive
- outcome [16]: inactive
- outcome [17]: inactive
- outcome [18]: inactive
- Potency [19]: inactive

SMILES: CC(=O)Nc1ccc2c(c1)/C(=C/c1ccc([N+](C)(C)C)cc1)c1ccccc1-2
- activity change, negative = inhibition [1]: -9.13%
- activity, negative = inhibition [4]: 4.17%
- Potency [10]: > 46 µM
- Potency [11]: > 9.22 µM
- Potency [9]: inactive
- Potency [5]: inactive

SMILES: Cc1cc(OCc2nc(N)nc(N)c2-c2ccc(Cl)c(Cl)c2)ccc1[N+](=O)[O-]
- activity change, negative = inhibition [1]: -18.3%
- Potency [2]: 5.01 µM (active)
- activity, negative = inhibition [4]: -17.5%
- Potency [11]: > 9.22 µM
- Potency [9]: inactive
- Potency [5]: inactive
- Potency [6]: 1.58 µM (active)
- Potency [13]: inactive
- Potency [8]: 3.16 µM (active)
